Bioassay records: PubChem BioAssay, National Center for Advancing Translational Sciences (NCATS)
Hits are enriched below; roughly 3.8% of the tested compounds scored in any of these assays.
ELG1 DNA repair: blocks ELG1-dependent DNA repair in HEK293T cells. 2.3% of 330,000 active. HEK293T ELG1-luciferase reporter, luminescence, 16 h; DNA damage induced by 5-fluorouridine. Potency, µM (top dose mostly 46.1 µM), most hits filed as inhibitors. AID 504467; also: nearly all actives have a fitted effect of over 55% in size
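DMSO vehicle served as the neutral condition. Each well held 2,000 cells given 5-fluorouridine plus compound; after 16 hr at 37 °C/5% CO2, ONE-Glo was added and luciferase measured 30 min later.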
Nrf2 ARE act: Nrf2 pathway activation | AID 624171 | Potency, µM (doses to about 46.1 µM), usual class: activators | AREc32 ARE-luciferase reporter (MCF7-derived line), luminescence, 24 h | 0.31% of 410,000 active; also: nearly all actives have a fitted effect of over 65% in size
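Reporter line AREc32 (ARE-Fluc), seeded overnight in OPTI-MEM with 5% FBS; compound pin-transferred, 24 hr at 37 deg C, 5% CO2; luminescent read-out.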
Nrf2 inh: Nrf2 pathway inhibition; A549 ARE-Fluc reporter, luciferase luminescence, 18-24 h; Potency, µM (highest dose often 46 µM), most hits filed as inhibitors; 2.1% of 360,000 active; also: nearly all actives have a fitted effect of over 60% in size
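A549 ARE_Fluc cells (5000/well, 5% FBS OPTI-MEM) pre-incubated 2 h, then treated with compounds 18-24 h at 37C/5% CO2 in concentration-response. CellTiter-Fluor viability read first; BugLite luciferase luminescence after 15 min at room temperature gives Nrf2 activity.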
mIDH1 inhibitor: inhibitors of human mutant IDH1 R132H | O75874 | IDH1-R132H enzyme, NADPH consumption, diaphorase/resazurin fluorescence | Potency, µM (titrated, usually from 76.6 µM), hits mostly inhibitors | 0.093% of 390,000 active | AID 602179; also: nearly all actives have a fitted effect of over 65% in size
Target sequence (O75874 whole entry R132H, stated change not applied): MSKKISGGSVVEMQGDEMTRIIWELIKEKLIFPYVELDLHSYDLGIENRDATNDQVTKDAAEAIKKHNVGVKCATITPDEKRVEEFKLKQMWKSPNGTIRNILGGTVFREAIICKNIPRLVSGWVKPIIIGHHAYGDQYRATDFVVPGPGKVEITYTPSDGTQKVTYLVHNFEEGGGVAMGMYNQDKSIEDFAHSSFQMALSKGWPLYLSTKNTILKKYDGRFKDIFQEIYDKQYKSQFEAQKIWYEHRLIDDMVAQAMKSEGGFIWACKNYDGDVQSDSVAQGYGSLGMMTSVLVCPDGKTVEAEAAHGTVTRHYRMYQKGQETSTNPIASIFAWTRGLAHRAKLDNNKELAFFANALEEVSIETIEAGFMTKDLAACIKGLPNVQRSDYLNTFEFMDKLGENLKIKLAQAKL
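IDH1-R132H (0.5 ug/mL dispensed) in pH 7.5 Tris buffer was preincubated 30 min with compound, then given a substrate mix of 0.016 mM NADPH and 2 mM alpha-KG for 80 min at room temperature; remaining NADPH was read by diaphorase/resazurin fluorescence.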
A549 tox: A549 cytotoxicity, counter-screen for Nrf2 inhibitors. A549 ARE-Fluc cells, CellTiter-Fluor viability, 18-24 h. Potency, µM (series often up to 46 µM), most hits filed as inhibitors. 0.16% of 390,000 active. AID 504648
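Cytotoxicity counterscreen: CellTiter-Fluor fluorescence was measured in A549 ARE_Fluc cells after 18-24 h of compound exposure in a concentration series. The subsequent BugLite luminescent read reports ARE-luciferase activity.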
Numbers stand for hits; 0 = inactive; ? = inconclusive; - = not tested or not shown; ! = a repeat was not active; [ ] = dose if it differs, or a comment. Calls follow the shape of the dose curve; as a rule, active = well fitted curve in the direction sought with a large enough effect; inconclusive = small, poorly fitted or top-dose-only effect, or another doubt; inactive = no such curve, though single readings can be large; an effect the other way counts as inactive or inconclusive.

SMILES	ELG1 DNA repair	Nrf2 ARE act	Nrf2 inh	mIDH1 inhibitor	A549 tox
CCOc1ccc(NC(=O)C[n+]2ccc(N(C)C)cc2)cc1	0	0	?	0	0
CC(C)(C)OC(=O)NCc1ccc(NC(=O)c2nc[nH]c2C(=O)NCCN(CCNC(=O)c2[nH]cnc2C(=O)Nc2ccc(CNC(=O)OC(C)(C)C)cc2)CCNC(=O)c2[nH]cnc2C(=O)Nc2ccc(CNC(=O)OC(C)(C)C)cc2)cc1	0	0	0	0	0
COCC(=O)Nc1sc2c(c1C(=O)OC)CCCC2	0	0	0	0	0
COC(=O)c1nc(N2CCN(S(=O)(=O)c3ccc(C)cc3)CC2)c2ccccc2n1	-	-	0	-	0
O=C1CCc2cc(S(=O)(=O)Nc3ccc4ccccc4c3)ccc2N1	-	-	?	-	0
COc1cc2c(cc1OC)CN(C(=O)COc1ccc(C)c(C)c1)CC2	18µM	0	?	0	0
O=C(COc1ccc(Cl)cc1)c1ccc(O)cc1O	?	0	7.31µM	0	0
COc1ccccc1C1NC(c2ccc3c(c2)OCO3)=CC(c2cc(Br)ccc2O)N1 (stereo not drawn)	-	-	?	-	0
COC(=O)c1cc(-c2ccccc2)sc1N	?	16µM	?	0	0
CCN(CC)CCNC(=O)Cn1cnc2sc(C)c(S(=O)(=O)N3CC(C)CC(C)C3)c2c1=O (stereo not drawn)	0	0	0	0	0
O=C(CSc1ccc(-c2nc3ccccc3[nH]2)cn1)N1CCN(C(=O)c2ccco2)CC1	16µM	0	-	0	0
CN1CCN(C(=O)CCN2C(=O)/C(=C\c3ccc(Cl)cc3Cl)SC2=S)CC1	0	13µM	?	0	7.3µM
O=C(c1ccc2c(c1)OCCO2)N1CCN(c2ccc(C(F)(F)F)cn2)CC1	-	0	-	0	-
CCOC(=O)C1CCN(C(c2ccc(OCC)cc2)c2c(O)cc(C)n(CCOC)c2=O)CC1 (stereo not drawn)	-	0	-	0	0
Cc1cc(C)nc(NC(=O)/C=C/c2cccs2)c1	?	0	0	0	0
O=S(=O)(NCCS(=O)(=O)N1CCN(c2ccccc2F)CC1)c1ccc(Cl)cc1	-	0	-	0	0
CCn1cc(C(=O)N(C)c2ccc(OC)cc2OC)c2cc(OC)c(OC)cc2c1=O	15µM	0	0	0	0
O=C(Nc1ccc2nc(SCC(=O)N3CCc4ccccc43)sc2c1)c1ccccc1	-	0	0	0	0
CCOC(=O)N1C(COCc2ccccc2)C=CCS1(=O)=O (stereo not drawn)	-	-	0	-	0
Cc1cccc2sc(NC(=O)C3CCN(C(=O)c4ccco4)CC3)nc12	13µM	?	?	0	0
N#CC(C#N)=Cc1cc2ccccc2nc1N1CCOCC1	0	0	0	0	0
O=C(Cc1ccc(-n2c(=O)c3ccccc3n(Cc3ccccc3Cl)c2=O)cc1)NCC1CCCO1 (stereo not drawn)	9.2µM	0	0	0	0
Nc1ccc2c(c1)Cc1c(F)cccc1-2	-	10µM	?	0	0
CCc1nc2ccccc2n(CCOCCn2c(=O)c(CC)nc3ccccc32)c1=O	23.1µM	0	0	0	0[1.84 µM]
CCC(C)C(=O)Nc1nc(-c2ccc3c(c2)NC(=O)CO3)cs1 (stereo not drawn)	0	0	0	0	0
SMILES	ELG1 DNA repair	Nrf2 ARE act	Nrf2 inh	mIDH1 inhibitor	A549 tox
CCCc1nc(SCC(=O)Nc2cc(C)on2)c2ccccc2n1	25.9µM	0	?	0	-
O=C(NN1C(=O)C2C(c3ccccc3)C=CC(c3ccccc3)C2C1=O)c1cccc(Br)c1 (stereo not drawn)	0	11µM	0	0	0
CN1CCc2c(sc(NC(=O)c3ccc([N+](=O)[O-])o3)c2C(N)=O)C1	?	0	?	0	21µM
OCC1(CO)COC(CCc2ccccc2)=N1	0	0	0	0	0
Cn1c(N2CCCC2)nc2c1c(=O)n(Cc1ccc(Cl)cc1)c(=O)n2C	20.6µM	0	?	0	0
CN(CCC#N)C(=O)COC(=O)c1ccccc1C(=O)c1ccc(Cl)c([N+](=O)[O-])c1	0	16µM	0	0	0
O=C(Nc1cccc(NC(=O)c2ccccc2Cl)c1)c1ccc([N+](=O)[O-])o1	23µM	?	0	0	0
Cc1ccc(OCC(=O)N2N=C(c3ccc(Cl)cc3)CC2c2ccco2)c([N+](=O)[O-])n1 (stereo not drawn)	21µM	0	0	0	0
